The values that follow come from PubChem BioAssay (NCATS).

The target in assay [1] is Ubiquitin carboxyl-terminal hydrolase 1 (Homo sapiens) (UniProt O94782). Briefly: Inhibitors of USP1/UAF1: Pilot qHTS (AID 504865).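 Note: rhodamine fluorescence freed from ubiquitin-rhodamine substrate followed over time; top concentration of the series differs between compounds; nearly all actives have a fitted effect of over 35% in size.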 The gist of the method:
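1nM USP1/UAF1 + cpd, 15 min RT; start w/ Ub-Rho 150nM final; kinetic FL 480/540 nm, 6 reads q60 s. Buffer 50mM HEPES pH 7.8, 0.5mM EDTA, 1mM TCEP, 0.01% Tween-20, 0.1 mg/ml BSA.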

Assay [2] has as its target Androgen receptor (Homo sapiens) (UniProt P10275). Description: qHTS assay for small molecule antagonists of androgen receptor signaling (AID 588516; active = well fitted curve in the direction sought with a large enough effect in the signal ratio, with a control signal flat, not every such curve was filed as active; the % refers to the signal ratio). The essentials: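 HEK293 AR-UAS-bla cells, 10% dialyzed FBS medium; cpd titration + R1881 10 nM final, 16 h 37 C; CCF4 2 h RT; FRET ratio; IC50/efficacy via Hill fit.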

SMILES strings stand for the structures. Results filed as inconclusive are left out. Entries that show only a call come without a potency. Active and inactive are the calls of the source. Unless noted, calls come from the whole dose curve; as a rule, active = well fitted inhibition curve with a large enough effect; inconclusive = small, poorly fitted or top-dose-only effect; inactive = flat fitted curve, though single readings scatter.

Sequence of Androgen receptor (Homo sapiens) (P10275 whole entry, looked up): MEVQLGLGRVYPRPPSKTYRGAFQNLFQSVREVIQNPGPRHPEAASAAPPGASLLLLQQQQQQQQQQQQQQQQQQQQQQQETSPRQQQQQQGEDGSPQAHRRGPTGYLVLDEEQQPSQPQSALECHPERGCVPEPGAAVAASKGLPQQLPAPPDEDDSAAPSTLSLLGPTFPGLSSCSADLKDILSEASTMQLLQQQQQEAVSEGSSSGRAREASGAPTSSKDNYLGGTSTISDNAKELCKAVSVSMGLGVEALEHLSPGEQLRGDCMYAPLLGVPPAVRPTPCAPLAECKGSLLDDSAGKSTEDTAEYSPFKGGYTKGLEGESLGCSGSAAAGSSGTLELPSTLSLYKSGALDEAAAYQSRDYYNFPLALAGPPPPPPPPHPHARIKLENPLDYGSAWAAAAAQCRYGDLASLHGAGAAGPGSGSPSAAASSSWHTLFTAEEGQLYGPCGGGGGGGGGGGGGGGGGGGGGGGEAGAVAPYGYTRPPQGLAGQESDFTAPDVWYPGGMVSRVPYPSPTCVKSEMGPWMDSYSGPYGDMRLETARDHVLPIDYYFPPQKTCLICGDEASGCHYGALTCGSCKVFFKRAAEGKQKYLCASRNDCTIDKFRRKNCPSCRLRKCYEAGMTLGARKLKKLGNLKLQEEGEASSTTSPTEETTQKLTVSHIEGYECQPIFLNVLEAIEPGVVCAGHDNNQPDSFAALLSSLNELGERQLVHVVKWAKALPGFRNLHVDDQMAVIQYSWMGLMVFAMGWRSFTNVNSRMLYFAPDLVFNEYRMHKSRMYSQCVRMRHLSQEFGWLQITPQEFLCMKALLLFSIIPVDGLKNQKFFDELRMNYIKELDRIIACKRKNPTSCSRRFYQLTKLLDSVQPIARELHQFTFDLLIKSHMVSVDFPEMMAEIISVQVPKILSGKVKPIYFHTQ
Sequence of Ubiquitin carboxyl-terminal hydrolase 1 (Homo sapiens) (O94782 whole entry, looked up): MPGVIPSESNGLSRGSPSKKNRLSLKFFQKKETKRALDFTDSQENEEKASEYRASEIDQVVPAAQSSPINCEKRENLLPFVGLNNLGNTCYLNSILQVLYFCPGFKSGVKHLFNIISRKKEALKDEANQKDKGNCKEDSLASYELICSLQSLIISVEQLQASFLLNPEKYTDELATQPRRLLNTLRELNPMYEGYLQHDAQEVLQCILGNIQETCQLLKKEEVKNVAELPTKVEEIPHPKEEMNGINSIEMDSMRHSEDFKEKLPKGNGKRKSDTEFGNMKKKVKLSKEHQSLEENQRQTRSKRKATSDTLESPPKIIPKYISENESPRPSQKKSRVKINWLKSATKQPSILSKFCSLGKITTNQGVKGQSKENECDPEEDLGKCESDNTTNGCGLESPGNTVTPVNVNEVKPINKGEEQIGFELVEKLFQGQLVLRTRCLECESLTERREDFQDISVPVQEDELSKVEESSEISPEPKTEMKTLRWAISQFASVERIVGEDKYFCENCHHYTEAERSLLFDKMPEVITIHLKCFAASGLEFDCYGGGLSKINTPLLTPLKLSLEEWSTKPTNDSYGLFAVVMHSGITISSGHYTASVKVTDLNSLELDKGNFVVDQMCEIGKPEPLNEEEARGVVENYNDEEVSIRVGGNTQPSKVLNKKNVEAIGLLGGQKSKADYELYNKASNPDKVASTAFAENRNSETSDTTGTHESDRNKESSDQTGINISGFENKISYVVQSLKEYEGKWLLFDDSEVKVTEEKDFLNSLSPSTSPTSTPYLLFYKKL

As to `CCn1cc(C(=O)O)c(=O)c2cnc(N3CCNCC3)nc21`, in assay [1], the Potency entry is “inactive”. `c1ccc2c(CC3=NCCN3)cccc2c1`: the Potency entry in assay [1] was “inactive”.

As to `CC(COc1ccccc1)NC(C)C(O)c1ccc(O)cc1` (configuration not stated), the Potency result in assay [1] is “inactive”. The same measure, in the same setting: the result for `CCC(=O)c1ccc(O)cc1` reads “inactive”. Still for that read-out and setting: the result for `Cn1cc[nH]c1=S` reads “inactive”.

For `Cc1ncc(COP(=O)(O)O)c(C=O)c1O`, in assay [1], the Potency entry is “inactive”. Same read-out and setting: then `NC(=O)NNc1ccccc1`, with “inactive”; and `CCCOC(=O)c1ccccc1`, with “inactive”; and `CCCCCCCCCCCCCCCCCCOCC(O)CO` (configuration not stated), with “inactive”.

As to `O=C(O)COc1nn(Cc2ccccc2)c2ccccc12`, the Potency entry in assay [1] was “inactive”.

Take `CC(O)COc1ccccc1` (configuration not stated): the outcome in assay [2] was inactive. Still for that read-out and setting: the result for `NCCNCCNCCNCCN` reads “inactive”.
